Measurements as given in the supplement of paper PMC6555819.

Key:
Experiment in all cases: PBM binding z-score (relative to random genomic background probes); higher = stronger binding; sequences stand for … in GC…GCGATTGACAGCGTAGAATGAAGG
[1] = test system: FXR:RXRa (NR concentration 270 nM, RXRa partner concentration 90 nM)
In short: (§1)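 Ligand-free nuclear receptor dimers were bound for 1 h to custom Agilent 4×180K protein-binding microarrays. Detection used antibodies against each partner (one per run). Binding z-scores rest on regression-normalized fluorescence, with random background probes as the reference.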

[2] = test system: LXRa:RXRa (NR concentration 270 nM, RXRa partner concentration 90 nM)
In short: as §1

[3] = test system: LXRa homodimer (NR concentration 270 nM)
In short: as §1

[4] = test system: LXRb:RXRa (NR concentration 270 nM, RXRa partner concentration 90 nM)
In short: as §1

[5] = test system: LXRb homodimer (NR concentration 270 nM)
In short: as §1

[6] = test system: PPARa:RXRa (NR concentration 270 nM, RXRa partner concentration 90 nM)
In short: as §1

[7] = test system: PPARg:RXRa (NR concentration 180 nM, RXRa partner concentration 90 nM)
In short: as §1

[8] = test system: PPARg:RXRa 270nM:90nM, anti-RXR (NR concentration 270 nM, RXRa partner concentration 90 nM)
In short: as §1

[9] = test system: PPARg:RXRa 30nM:10nM, anti-RXR (NR concentration 30 nM, RXRa partner concentration 10 nM)
In short: as §1

[10] = test system: PPARg:RXRa 90nM:30nM, anti-RXR (NR concentration 90 nM, RXRa partner concentration 30 nM)
In short: as §1

[11] = test system: PPARg:RXRa DBDmut IVT, anti-RXR (DBD mutation: RXRa K156A/R161A, NR concentration 270 nM, RXRa partner concentration 90 nM)
In short: as §1

[12] = test system: PPARg:RXRa IVT, anti-PPARg (NR concentration 270 nM, RXRa partner concentration 90 nM)
In short: as §1

[13] = test system: PPARg DBDmut:RXRa IVT, anti-PPARg (DBD mutation: PPARg1 K132A/R137A, NR concentration 270 nM, RXRa partner concentration 90 nM)
In short: as §1

[14] = test system: PPARg DBDmut IVT, anti-PPARg (DBD mutation: PPARg1 K132A/R137A, NR concentration 270 nM)
In short: as §1

[15] = test system: PPARg homodimer (NR concentration 180 nM)
In short: as §1

[16] = test system: PXR:RXRa (NR concentration 270 nM, RXRa partner concentration 90 nM)
In short: as §1

[17] = test system: PXR homodimer (NR concentration 270 nM)
In short: as §1

[18] = test system: RARa:RXR (NR concentration 270 nM, RXRa partner concentration 90 nM)
In short: as §1

[19] = test system: RARa homodimer (NR concentration 270 nM)
In short: as §1

[20] = test system: RARb:RXRa (NR concentration 270 nM, RXRa partner concentration 90 nM)
In short: as §1

Row | Sequence | PBM binding z-score [1] | PBM binding z-score [2] | PBM binding z-score [3] | PBM binding z-score [4] | PBM binding z-score [5] | PBM binding z-score [6] | PBM binding z-score [7] | PBM binding z-score [8] | PBM binding z-score [9] | PBM binding z-score [10] | PBM binding z-score [11] | PBM binding z-score [12] | PBM binding z-score [13] | PBM binding z-score [14] | PBM binding z-score [15] | PBM binding z-score [16] | PBM binding z-score [17] | PBM binding z-score [18] | PBM binding z-score [19] | PBM binding z-score [20]
1 | TCTTGTAGATCAAAAGAGGTTAAGAAAGTGCGCT | 0.748 | 3.35 | -0.0772 | 1.66 | -0.239 | 1.89 | -0.0297 | 1.59 | 2.62 | 2.16 | 1.47 | 0.83 | 0.0222 | 0.122 | 0.373 | 2.86 | 0.102 | 1.79 | -0.0887 | 0.887
2 | ATCGAAAGATCGTGAGGTGAGTATACAGAAAGGC | 0.0329 | -0.211 | 0.0924 | -0.208 | -0.374 | 0.327 | 0.669 | -0.00875 | 0.225 | 0.106 | -1.15 | 0.285 | 0.657 | 0.767 | -0.197 | -0.0729 | -0.403 | 0.277 | -0.457 | 0.133
3 | AGAATGAGGTTATTAAGATCAGGTAATTGCGGTC | 1.7 | 1.73 | 0.77 | 1.33 | 0.187 | 2.49 | 1.38 | 1.96 | 0.716 | 1.09 | 3.34 | 2.83 | 0.665 | 0.745 | 1.17 | 1.48 | 0.904 | 1.51 | 0.41 | 1.37
4 | CCAGAAAGGTGAGAAGGTAACTCAGCCTCGATTA | 0.521 | 0.782 | -0.167 | 0.842 | -0.293 | 2.47 | 1.02 | 1.49 | 0.32 | 0.796 | 2.89 | 1.98 | -0.302 | -0.361 | 1.15 | 0.319 | -0.419 | 1.28 | 0.133 | 2.67
5 | CGTCAAAGTTCAACTAAGGTAGCGTAAAGCACGC | 6.83 | 6.17 | 3.78 | 4.01 | 1.98 | 4.8 | 4.84 | 5.37 | 1.94 | 4.03 | 0.387 | 1.51 | -0.0827 | 0.743 | 3.4 | 5.03 | 4.13 | 3.8 | 2.16 | 5.15
6 | CGAACTAGATCATTGACAGGACAGTGAATAGTAA | -0.0761 | -0.268 | 0.18 | -0.274 | -0.0892 | 0.0131 | 0.572 | -0.333 | 0.0975 | 0.113 | 1.8 | 0.856 | 0.569 | 0.266 | 0.538 | 0.285 | -0.0589 | 0.3 | 0.92 | 0.0179
7 | CGTCCAAGGTCAAGGCCAGTGAAAGAGACTCGAA | 7.2 | 5.21 | 0.208 | 3.73 | 0.00439 | 5.55 | 4.75 | 5.05 | 1.48 | 3.69 | 2.93 | 3.4 | 0.269 | -0.184 | 2.5 | 3.44 | 0.449 | 4.09 | 0.0458 | 5.19
8 | ATATGTAGGTTAAGGGTCATTCTGGTTGGTTCGC | 5.42 | 4.75 | 3.48 | 4.51 | 1.56 | 6.65 | 11.4 | 9.66 | 10.5 | 11.5 | 7.57 | 7.51 | 2.31 | 1.76 | 4.67 | 4.85 | 1.04 | 5.63 | 2.03 | 3.56
9 | GTACCAAGGTGACTAGGTCGTTGATGAGTAGGCG | 0.348 | 0.174 | -0.398 | -0.125 | -1.01 | 1.59 | 1.89 | 1.69 | 0.141 | 0.756 | 1.99 | 3.81 | 0.227 | -0.333 | 0.145 | 0.12 | -0.403 | 0.639 | 0.0203 | 1.55
10 | ATCTCTAGGTAAAGTTCAGTGATAGATCGATAGA | 1.49 | 1.95 | 1.88 | 1.14 | 1.34 | 2.39 | 3.59 | 4.16 | 2.3 | 3.88 | 2.28 | 2.44 | 1.4 | 1.48 | 1.9 | 1.92 | 1.96 | 1.35 | 1.69 | 2.71
11 | AGTCAAAGTTCAGGACGATGTAACGTAAAGCACG | 3.6 | 3.59 | 0.938 | 1.8 | 0.134 | 3.05 | 4.28 | 4.75 | 1.92 | 3.68 | -0.314 | 1.19 | 0.674 | 0.961 | 2.13 | 2.22 | 1.24 | 1.78 | 0.666 | 4.17
12 | ACTAGTTGGTCATCTGAGGTCACACACAATTCGG | 3.47 | 5.26 | 5.1 | 4.09 | 1.65 | 3.98 | 2.52 | 2.62 | 1.13 | 2.05 | 2.52 | 3.08 | 1.2 | 0.851 | 3.6 | 5.61 | 2.26 | 4.86 | 1.05 | 3.69
13 | ATCTCTAAGTAAAGATAGTTCAGTGAATGCAAAT | 0.825 | 1.03 | 0.571 | 0.658 | 0.588 | 0.429 | 0.449 | 0.18 | 0.359 | 0.14 | 0.013 | -0.072 | 0.975 | 1.08 | 1.3 | 0.808 | 0.715 | 1.08 | 1.41 | 0.426
14 | ACTATTAGTTGACTTAGGGCAACCGTTACGACGC | 0.212 | 0.547 | 0.268 | 0.434 | 0.514 | 0.372 | 0.776 | 0.417 | 0.154 | 0.461 | 0.596 | 0.527 | 1.12 | 0.546 | 0.51 | 0.554 | 0.502 | 0.863 | 0.271 | 0.949
